Measured values reported in PubChem BioAssay (NCI).
About 83,000 compounds went through this panel and 20% of them were active in at least one assay; those are over-represented in the sample as a whole.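 The endpoint reported here, percent growth, reads 100 for growth as untreated, 0 for no net growth and -100 for all cells dead.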 Unmarked numbers belong to inactive results. The source made the active and inactive calls. Rule for the calls: active = growth percent below 10; inactive = the rest.

How the values were obtained:
Test in all cases: NCI-60 one-dose screen, 48 h (100 = growth as untreated, 0 = no growth, -100 = all killed)
Conditions in all cases: 10 µM unless noted
NCI-H23 lung = tested on: NCI-H23 lung
NCI-H226 lung = tested on: NCI-H226 lung
NCI-H322M lung = tested on: NCI-H322M lung
HOP-62 NSCLC = tested on: HOP-62 NSCLC
NCI-H460 lung = tested on: NCI-H460 lung
HOP-92 NSCLC = tested on: HOP-92 NSCLC
NCI-H522 lung = tested on: NCI-H522 lung
A549/ATCC NSCLC = tested on: A549/ATCC NSCLC
786-0 renal = tested on: 786-0 renal
COLO 205 colon = tested on: COLO 205 colon
DU-145 prostate = tested on: DU-145 prostate
K-562 leukemia = tested on: K-562 leukemia
MALME-3M melanoma = tested on: MALME-3M melanoma
MDA-MB-231 breast = tested on: MDA-MB-231 breast
RXF 393 renal = tested on: RXF 393 renal
SF-268 CNS = tested on: SF-268 CNS
SF-295 CNS = tested on: SF-295 CNS
SF-539 CNS = tested on: SF-539 CNS
UACC-257 melanoma = tested on: UACC-257 melanoma
M14 melanoma = tested on: M14 melanoma

Row | SMILES | growth (NCI-H23 lung) | growth (NCI-H226 lung) | growth (NCI-H322M lung) | growth (HOP-62 NSCLC) | growth (NCI-H460 lung) | growth (HOP-92 NSCLC) | growth (NCI-H522 lung) | growth (A549/ATCC NSCLC) | growth (786-0 renal) | growth (COLO 205 colon) | growth (DU-145 prostate) | growth (K-562 leukemia) | growth (MALME-3M melanoma) | growth (MDA-MB-231 breast) | growth (RXF 393 renal) | growth (SF-268 CNS) | growth (SF-295 CNS) | growth (SF-539 CNS) | growth (UACC-257 melanoma) | growth (M14 melanoma)
1 | Fc1ccc2c(c1)c(-c1nc(-c3c[nH]c4ncccc34)cs1)cn2CCCCN1CCCCC1 | -75.9% (active) | -7.3% (active) | -47.9% (active) | -89.5% (active) | -80% (active) | -52.8% (active) | -87.2% (active) | -87.7% (active) | -93.7% (active) | -89.6% (active) | -93.1% (active) | -74.1% (active) | -73% (active) | -88.4% (active) | -73.1% (active) | -77.5% (active) | -60.7% (active) | -82.4% (active) | -87.2% (active) | -88.5% (active)
2 | COc1cc(/C=C\c2cc(OC)c(OC)c(OC)c2)cc(NS(=O)(=O)c2cccc(Cl)c2)c1OC | 22.9% | 51.8% | 50% | 63.2% | 6.99% (active) | 47% | 9.96% (active) | 21.4% | 6.56% (active) | -68.2% (active) | -31.6% (active) | 11.2% | 112% | 27% | 37.8% | -2.74% (active) | 13.8% | -0.958% (active) | 57.3% | 9.89% (active)
3 | CC[C@H](C)[C@H](NC(=O)C12C3C4C1C1C2C3C41NC(C)=O)C(=O)N(C)[C@H](C[C@@H](OC(C)=O)c1nc(C(=O)N[C@@H](Cc2ccccc2)C[C@H](C)C(=O)OC)cs1)C(C)C (stereo not given in full) | 25.1% | 31.7% | 51.5% | 22.4% | 3.63% (active) | 30.2% | 6.65% (active) | 27.7% | 12% | -26.1% (active) | 1.99% (active) | 8.82% (active) | 58.6% | 22.1% | 41.9% | 27.5% | 13% | 5.34% (active) | 44.2% | 1.02% (active)
4 | COc1ccc(/C=C\c2cc(OC)c(OC)c(OC)c2)cc1NS(=O)(=O)c1ccc(Cl)cc1 | 75.3% | 70.9% | 73.1% | 83.9% | 84.1% | 37% | 25.9% | 58.9% | 78% | 73.6% | 94% | 36.8% | 59.5% | 66% | 65.8% | 79.4% | 69.3% | 82.6% | 69% | 62.4%
5 | C[n+]1c(/C=C/c2ccc(N(CCCl)CCCl)cc2)sc2ccccc21 | 44.9% | 73.7% | 95% | 52.2% | 20.7% | 61.9% | 16.4% | 40.2% | 50.3% | 32.2% | 45.2% | 15.3% | 54% | 80.8% | 85.6% | 57.7% | 55.7% | 45.4% | 64.7% | 64.7%
6 | Cc1cc(N(CCCl)CCCl)ccc1C=Nc1ccc(-c2csc(Cc3ccccc3)n2)cc1 | 59.1% | 54.6% | 76.6% | 65.1% | 25.5% | 47.5% | 69.7% | 50.7% | 50.8% | 74.1% | 57.1% | 56.8% | 70.8% | 83.3% | 83.8% | 65.6% | 13.4% | 49.3% | 46.2% | 79.8%
7 | Oc1ccc2c3c1OC1[C@@H](O)CC[C@@]4(O)[C@@H](C2)N(CC2CCC2)CC[C@]314 (stereo not given in full) | 104% | 99.1% | 97.7% | 107% | 115% | 86.8% | 86.3% | 98.9% | 96.6% | 113% | 113% | 94.7% | 92.5% | 114% | 97.7% | 105% | 102% | 103% | 97.6% | 103%
8 | C[C@]12C[C@@H](CO)[C@H](O)C[C@@H]1CC[C@@H]1[C@@H]2CC[C@]2(C)[C@@H](O)CC[C@@H]12 | 102% | 102% | 91.1% | 107% | 106% | 87.3% | 77.7% | 99.7% | 102% | 108% | 106% | 74.7% | 90.6% | 111% | 113% | 103% | 113% | 95.8% | 90.4% | 103%
9 | NC1CC2CCCCC2CC1(O)c1ccccc1 (stereo not given) | 94.7% | 92.2% | 103% | 106% | 103% | 88.6% | 97.8% | 99.3% | 99.6% | 106% | 103% | 92.4% | 96.1% | 99.8% | 101% | 102% | 114% | 99.1% | 98% | 100%
10 | COc1ccc2c(c1)c(-c1nc(-c3c[nH]c4ncccc34)cs1)cn2CCCCN1CCCCC1 | 1.32% (active) | 39.6% | -20.2% (active) | -75.5% (active) | -69.8% (active) | 20.5% | -68.8% (active) | -65.9% (active) | -90% (active) | -76.2% (active) | -14.6% (active) | -73.7% (active) | -76.1% (active) | -75.9% (active) | -85.8% (active) | -50.9% (active) | -64.9% (active) | -80.9% (active) | -82.3% (active) | -88% (active)
11 | COC(=O)[C@H](Cc1c[nH]c2ccccc12)NC(=O)[C@@H](OC)[C@@H]1Cc2cc3cc(OC4CC(OC5CC(O)C(O)C(C)O5)C(O)C(C)O4)c(C)c(O)c3c(O)c2C(=O)[C@H]1OC1CC(OC2CC(OC3CC(C)(O)C(O)C(C)O3)C(O)C(C)O2)C(O)C(C)O1 (stereo not given in full) | -20.3% (active) | -38.6% (active) | 6.45% (active) | 9.74% (active) | 6.58% (active) | -13.9% (active) | -28.2% (active) | 12.7% | 1.54% (active) | -39.5% (active) | 12.5% | 4.37% (active) | -47% (active) | -14% (active) | -85.9% (active) | -10.1% (active) | -6.35% (active) | -35.3% (active) | -5% (active) | -60.2% (active)
12 | NC(CCl)CCl | 104% | 94.6% | 102% | -100% (active) | 110% | 109% | 100% | 102% | 107% | -100% (active) | 105% | 116% | 92.6% | 102% | 107% | 103% | 93.9% | 95.1% | 102% | 94.6%
13 | O=C1C2CCC1C(N1CCCC1)CC2 (stereo not given) | 105% | 95.9% | 92.5% | 101% | 103% | 85.5% | 94.9% | 97.8% | 98.4% | 107% | 107% | 98.8% | 94.7% | 110% | 104% | 102% | 95.5% | 95% | 93% | 101%
14 | CC(C)COC(C[N+](=O)[O-])C(Cl)(Cl)Cl (stereo not given) | 105% | 107% | 106% | 111% | 108% | 102% | 98.6% | 98.1% | 112% | 102% | 119% | 99.9% | 123% | 111% | 115% | 105% | 113% | 106% | 96.1% | 105%
15 | CCOC(=O)N[C@H]1CCc2c(Br)c(OC)c(OC)c(OC)c2-c2ccc(SC)c(=O)cc21 | 31.2% | 10.3% | 35.3% | 34.9% | -7.92% (active) | -4.54% (active) | 13.2% | 20.9% | 9.3% (active) | 5.51% (active) | -19.5% (active) | 5.89% (active) | 35.1% | -7.24% (active) | 12.8% | 17.5% | 10.8% | -31.9% (active) | 67.5% | 0.572% (active)
